Data as given in the supplement of paper PMC8975748.
Where a name gives a salt, the structure may show the parent alone.

test system: Saccharomyces cerevisiae BY4741 SeMeCo community; assay: z-score of subpopulation abundance vs DMSO median, subpopulation auxotrophic for HU; higher = larger share of this subpopulation than in DMSO controls; conditions: 10 µM; 24 h; SM minimal medium; subpopulation (auxotrophy): HU
Description: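 Fluorescent four-plasmid SeMeCo (self-establishing metabolically cooperating S. cerevisiae BY4741 community; plasmids pH-mRuby2, pL-mWasabi, pU-eCFP, pM-TagRFP657) was grown 24 h in minimal SM medium with each Selleck FDA-approved drug at 10 µM in 384-well plates. Cells were fixed and imaged by high-content confocal microscopy. For each auxotrophic subpopulation (and the prototroph), a z-score gives the deviation from the DMSO vehicle-control population median.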

Structure (SMILES)	z-score of subpopulation abundance
CCCCCCCCCCCCCCCC[n+]1ccccc1 [Cetylpyridinium Chloride]	16.1
CC(C)=CCOc1c2occc2cc2ccc(=O)oc12 [Imperatorin]	0.85
N[C@@H]1C[C@H]1c1ccccc1 [Tranylcypromine (2-PCPA) HCl]	0.44
C[CH2][Hg][S]c1ccccc1C(=O)[O-].[Na+] [Thimerosal]	6.59
Cc1cc(O)ccc1Cl [Chlorocresol]	-1.07
O=C(O[C@H]1C[C@H]2CC[C@@H](C1)[N+]21CCCC1)C(O)(c1ccccc1)c1ccccc1 [Trospium chloride]	0.09
O=c1[nH]c2ccccc2n1CCCN1CCC(n2c(=O)[nH]c3cc(Cl)ccc32)CC1 [Domperidone]	0.86
C=CC[C@]1(O)CC[C@H]2[C@@H]3CCC4=CC(=O)CCC4=C3C=C[C@@]21C [Altrenogest]	-1.33
C[C@@H]1CC[C@H]2[C@@H](C)C(=O)O[C@@H]3O[C@@]4(C)CC[C@@H]1[C@]32OO4 [Artemisinin]	0.58
CCOC(=O)Nc1ccc(NCc2ccc(F)cc2)cc1N [Retigabine 2HCl]	-0.49
CN[C@@H]1[C@@H](O)[C@@H](O[C@@H]2[C@@H](O)[C@H](O[C@H]3O[C@H]([C@@H](C)O)[C@@H](O)[C@H](O)[C@H]3N)[C@@H](N)C[C@H]2N)OC[C@]1(C)O [Geneticin (G418 Sulfate)]	-0.46
CC1(C)SC2C(N)C(=O)N2C1C(=O)O (stereo not given) [6-Aminopenicillanic acid]	0.4
C=C[C@H]1CN2CC[C@H]1C[C@H]2[C@H](O)c1ccnc2ccccc12 [Cinchonidine]	-0.45
C[N+]12CCC(CC1)C(OC(=O)C(O)(c1ccccc1)c1ccccc1)C2 (stereo not given) [Clidinium Bromide]	-0.29
CC[C@H]1[C@@H]2C[C@H]3[C@@H]4N(C)c5ccccc5[C@]45C[C@@H]([C@@H]2[C@H]5O)N3[C@@H]1O [Ajmaline]	-0.28
CN1c2ccccc2C(NCCCCCCC(=O)O)c2ccc(Cl)cc2S1(=O)=O (stereo not given) [Tianeptine sodium]	-1.1
CC[N+](C)(CC)CCOC(=O)C(O)(c1ccccc1)c1ccccc1 [Methylbenactyzine Bromide]	-0.63
C[C@H]1O[C@H](O[C@H]2[C@H](O)[C@@H](O)[C@@H](O)[C@H](O)[C@@H]2O)[C@@H](N)C[C@@H]1NC(=N)C(=O)O [Kasugamycin hydrochloride]	-0.33
CN1[C@@H]2C[C@@H](OC(=O)[C@H](CO)c3ccccc3)C[C@H]1[C@@H]1O[C@@H]12 [Scopolamine HBr]	-1.37
C=C(C)[C@H]1Cc2c(ccc3c2O[C@@H]2COc4cc(OC)c(OC)cc4[C@@H]2C3=O)O1 [Rotenone (Barbasco)]	1.02

Structure (SMILES)	z-score of subpopulation abundance
Cn1cc(C2=C(c3cn(C4CCN(Cc5ccccn5)CC4)c4ccccc34)C(=O)NC2=O)c2ccccc21	-0.2
CN1[C@@H]2CC[C@H]1C[C@@H](OC(=O)C(CO)c1ccccc1)C2 (stereo not given in full) [Atropine sulfate monohydrate]	0.23
COc1ccc2[nH]cc(CCN)c2c1 [5-Methoxytryptamine]	0.53
CCN(CC)CCOC(=O)C(O)(c1ccccc1)c1ccccc1 [Benactyzine hydrochloride]	1.62
N#Cc1nn(-c2c(Cl)cc(C(F)(F)F)cc2Cl)c(N)c1[S+]([O-])C(F)(F)F (stereo not given) [Fipronil]	-0.37
CCN(C)C(=O)Oc1cccc([C@H](C)N(C)C)c1 [Rivastigmine]	0.2
CN(C)C(=O)Oc1ccc[n+](C)c1 [Pyridostigmine Bromide]	0.63
CCCN1C[C@H](CSC)C[C@@H]2c3cccc4[nH]cc(c34)C[C@H]21 [Pergolide Mesylate]	-0.93
CC(C)(O)C(Cl)(Cl)Cl [Chlorobutanol]	0.05
Cc1cc(C(C#N)c2ccc(Cl)cc2)c(Cl)cc1NC(=O)c1cc(I)cc(I)c1O (stereo not given) [Closantel]	0.25
CN(C)[C@@H]1C(=O)C(C(N)=O)=C(O)[C@@]2(O)C(=O)C3=C(O)c4c(O)cccc4[C@@](C)(O)[C@H]3C[C@@H]12 [Tetracycline HCl]	-0.3
CC(=O)OCC1=C(C(=O)O)N2C(=O)C(N)C2SC1 (stereo not given) [7-Aminocephalosporanic acid]	0.37
Oc1cc(Cl)ccc1Oc1ccc(Cl)cc1Cl [Triclosan]	0.43
COc1ccc2c(c1)[C@]13CCCC[C@@H]1[C@H](C2)N(C)CC3 [Dextromethorphan hydrobromide hydrate]	-0.61
CC(NC(C)(C)C)C(=O)c1cccc(Cl)c1 (stereo not given) [Amfebutamone (Bupropion) HCl]	-0.9
C=CN1CCCC1=O.II [Povidone iodine]	1.56
NCCc1c[nH]c2ccc(O)cc12 [Serotonin HCl]	-0.18
CCC1=C[C@H]2CN3CCc4c([nH]c5ccccc45)[C@](C(=O)OC)(C2)[C@H]13 [Catharanthine]	-0.39
O=C(O[C@H]1C[N+]2(CCCOc3ccccc3)CCC1CC2)C(O)(c1cccs1)c1cccs1 [Aclidinium Bromide]	0.63
CN(C)[C@@H]1C(=O)C(C(N)=O)=C(O)[C@@]2(O)C(=O)C3=C(O)c4c(O)cccc4[C@@](C)(O)[C@H]3[C@H](O)[C@@H]12 [Oxytetracycline Dihydrate]	-0.06
